Source: PubChem BioAssay AID761 (NMMLSC, 2007)
The whole screen tested about 190,000 compounds, of which about 400 (0.21%) were called active. About 2% were inconclusive and are not listed. This excerpt belongs to a sample that is enriched for actives. Unmarked numbers belong to inactive results.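 The calls were made as follows: active = percent activity GTP binding at least 20 points away from the 100% baseline, either down as inhibitor or up as activator; inconclusive = compound flagged as likely green fluorescent from well-wide comparison; inactive = the rest.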

Biological target: Cell division control protein 42 homolog (Homo sapiens) (UniProt P60953)
Sequence (P60953 whole entry, looked up): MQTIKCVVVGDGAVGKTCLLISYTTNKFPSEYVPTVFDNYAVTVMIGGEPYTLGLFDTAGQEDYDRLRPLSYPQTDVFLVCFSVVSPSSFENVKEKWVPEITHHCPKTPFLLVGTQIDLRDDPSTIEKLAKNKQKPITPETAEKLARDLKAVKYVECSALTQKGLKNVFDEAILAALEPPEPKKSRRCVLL
Assay: modulators of GTP binding to wildtype Cdc42, primary screen, biochemical, multiplex bead flow cytometry, Bodipy-GTP (AID 761);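 also: median bead fluorescence of bound Bodipy-FL-GTP at 100 nM; 0% = excess unlabeled GTP control and 100% = no compound control; below 100% means less GTP binding so inhibitor and above means activator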
Conditions: GST-Cdc42 beads, at 10 µM, actives lie on both sides

Row | Compound | percent activity (GTP binding)
1 | Cc1ccccc1NC(=S)NNC(=O)c1cccc(Br)c1 | 91%
2 | O=C(NCc1ccco1)C(=O)c1cn(CC(=O)N2CCCCCC2)c2ccccc12 | 94%
3 | CCOC(=O)c1nc(Nc2ccc(C(=O)OC)cc2)c2ccccc2n1 | 74% (active)
4 | O=C(/C=C/c1ccc(Cl)cc1Cl)c1cccnc1 | 88%
5 | O=C(N/N=C/c1ccco1)c1ccc(NC(=O)C2CC2)cc1 | 92%
6 | CC(=O)NC1C(OCc2ccccc2)OC(COC(C)=O)C(OC(C)=O)C1OC(C)=O (stereo not given) | 104%
7 | CN(c1ccccc1)c1ccc(/C=c2\s/c(=C(/C#N)C(=O)C(C)(C)C)n(Cc3ccco3)c2=O)cc1 | 143% [activator] (active)
8 | O=C(CC1Nc2ccccc2NC1=O)Nc1ccccc1NC(=O)CC1Nc2ccccc2NC1=O (stereo not given) | 99%
9 | CCNC(=O)COc1cc(C)c(Br)c(C)c1 | 105%
10 | CCOC(=O)C1(Cc2cccc(OC)c2)CCCN(S(=O)(=O)c2cccnc2)C1 (stereo not given) | 100%
11 | O=C(CSc1ccccc1)Nc1ccc(C(=O)Nc2cccc(O)c2)cc1 | 77% (active)
12 | CC(=O)c1ccccc1NC(=O)CC1(CC(=O)O)CCCCC1 | 95%
13 | CCOc1cc(N2CCOCC2)c(OCC)cc1NC(=O)c1ccc(C)s1 | 94%
14 | O=C(C1CCCO1)N1CCN(C(=S)NC2CC2)CC1 (stereo not given) | 98%
15 | Cc1nc(N2CCC(C)CC2)c2c(C)c(C(=O)Nc3cc(F)ccc3C)sc2n1 | 92%
16 | Cc1ccccc1CC1(CO)CCCN(C(=O)c2cc(-c3ccccc3)no2)C1 (stereo not given) | 98%
17 | C=CCn1c(-c2sc(-c3ccccc3)nc2C)n[nH]c1=S | 90%
18 | COc1cc(/C=C/C(=O)OCC(=O)N2CCOCC2)ccc1OCC#N | 97%
19 | O=C(N/N=C/c1ccco1)c1ccc(C(=O)N/N=C/c2ccco2)o1 | 84%
20 | CCOC(=O)CSc1nc2c(sc(=S)n2CCc2ccccc2)c(=O)n1Cc1ccco1 | 99%
21 | CCOC(=O)N1CCN(CC(=O)Nc2ccc(F)cc2)CC1 | 96%
22 | O=C(/C=C/c1ccccc1)Oc1coc(CSc2ncccn2)cc1=O | 91%
23 | CCN(C(=O)COC(=O)/C=C/c1nc2ccccc2s1)C1CCS(=O)(=O)C1 (stereo not given) | 93%
24 | Cc1cc2c(c(=O)n1Cc1ccco1)C(c1ccccc1)C(C#N)=C(N)O2 (stereo not given) | 103%
25 | CC(C)C(O)C1CCN(Cc2nc(Cc3ccccc3Cl)no2)CC1 (stereo not given) | 96%

Row | Compound | percent activity (GTP binding)
26 | Nc1ccc(-c2sc(N)nc2-c2ccccc2)cc1 | 97%
27 | CC(/C=N/NC(=O)c1ccncc1)=C\c1ccco1 | 99%
28 | CCOC(=O)c1ccccc1NC(=O)CSc1nc2ccccc2c(=O)[nH]1 | 92%
29 | CC(C)NC(=S)NN=C1CCCCCCCCCCC1 | 93%
30 | Cc1ccccc1OCCOc1ccc([N+](=O)[O-])cc1/C=N/n1cnnc1 | 95%
31 | CC1(C)C(c2cccs2)=[N+]([O-])C2(CCCCC2=O)N1O (stereo not given) | 99%
32 | COc1ccc(C(C)=O)cc1CSc1nc2nc(C)cc(C)n2n1 | 96%
33 | COc1ccccc1NC(=O)C1=C(C)NC(=O)NC1c1ccc(C)s1 (stereo not given) | 93%
34 | Nc1ccc(OCC(O)C[n+]2ccc(CCS(=O)(=O)[O-])cc2)cc1 (stereo not given) | 102%
35 | Cc1ccc(S(=O)(=O)NC(C(=O)N2CCOCCOCCOCCOCC2)c2ccccc2)cc1 (stereo not given) | 100%
36 | Cc1nc(S(=O)(=O)c2ccc(Br)cc2)nc2c1CCC2 | 94%
37 | O=C(CN1CCC(O)(c2ccccc2)CC1)Nc1ccc2c(c1)OCCO2 | 97%
38 | CSc1ncccc1C(=O)NC1CCCCCC1 | 96%
39 | Cc1ccc(/C([O-])=C(/C(=S)NCc2ccco2)[n+]2ccccc2)cc1[N+](=O)[O-] | 95%
40 | OCCC1CN(Cc2ccccc2-c2ccco2)CCN1Cc1ccsc1 (stereo not given) | 92%
41 | COc1cccc(OC)c1C(=O)OCC(=O)/C(C#N)=C(\C)N | 95%
42 | Cc1c(C(N)=O)sc2ncn(CCOc3ccccc3)c(=O)c12 | 89%
43 | C=CCN(CC=C)S(=O)(=O)c1ccc(C(=O)Nc2sc3c(c2C(N)=O)CCCCC3)cc1 | 104%
44 | Nc1nc(SCC(=O)N2CCN(S(=O)(=O)c3ccc(Cl)cc3)CC2)n[nH]1 | 100%
45 | O=C(NCc1cccs1)c1cc(-c2ccccn2)nc2ccc(Br)cc12 | 98%
46 | COc1ccc(CN2CCCC(CNC(=O)c3ccc(F)cc3)C2)cc1OC (stereo not given) | 97%
47 | CC(=O)Nc1ccc(NC(=O)CSc2nnc(COc3ccccc3C)n2CC2CCCO2)cc1 (stereo not given) | 99%
48 | S=C(NC1CCCCC1)NN1CCOCC1 | 99%
49 | O=C(Nc1ccc2c(c1)CCC2)c1ccc(Br)s1 | 98%
50 | CCC(C)NCC(=O)Nc1ccc([N+](=O)[O-])cc1C(=O)Nc1ccccc1F (stereo not given) | 98%

Row | Compound | percent activity (GTP binding)
51 | O=C(O)/C=C/c1cn(-c2ccccc2)nc1-c1cccs1 | 93%
52 | CCCNCc1cc(OCC)c(OCC(=O)Nc2ccccc2)cc1Br | 96%
53 | COc1ccc(C)cc1NC(=O)Nc1ccccc1SC | 98%
54 | Cc1ccc(C)c(-n2nnnc2SCC(=O)c2c(N)n(C)c(=O)n(C)c2=O)c1 | 93%
55 | COc1ccc(CN(C)Cc2nc3cc(OC)c(OC)cc3c(=O)[nH]2)c(OC)c1 | 105%
56 | CCOc1ccc(N(CC(=O)NCCc2ccc(OC)cc2)S(C)(=O)=O)cc1 | 100%
57 | Cc1ccc(Cl)cc1NC(=O)COC(=O)CC(C)(C)C | 90%
58 | CC1(C)CC(=O)CC2(C1)NCC(c1ccccc1Cl)c1c2[nH]c2ccccc12 (stereo not given) | 96%
59 | O=C(Cc1ccc(F)cc1)N/N=C/c1ccc2c(c1)OCO2 | 97%
60 | COc1c(F)c(F)c(C(=O)O)c(Nc2ccccc2C)c1F | 100%
61 | O=C(c1ccc(OC2CCN(Cc3ccccn3)CC2)cc1)N1CCCCCC1 | 96%
62 | O=S(=O)(NC1CC1)c1ccc2c3c(cccc13)CC2 | 93%
63 | COC(=O)c1c(NC(=O)CCCC(=O)O)sc2c1CCCCC2 | 97%
64 | CCCN(CCC)c1ccc(C(O)c2nnc(-c3ccccc3)o2)cc1 (stereo not given) | 95%
65 | CCOC(=O)c1ccc(Nc2cc(C)nc3nc(C)nn23)cc1 | 99%
66 | O=C(NNc1cc(Cl)ccc1Cl)c1cccnc1Cl | 97%
67 | CSc1nc2nc(-c3cccc(C(F)(F)F)c3)ccn2n1 | 93%
68 | O=C(O)c1n[nH]nc1-c1ccccc1 | 99%
69 | Cc1cc(N/N=C/c2ccccc2F)c2ccccc2n1 | 96%
70 | CCOC(=O)c1ccc(NC2Nc3cc(C)nn3S2)cc1 (stereo not given) | 95%
71 | CC(C)(C)c1ccc(C(=O)CSc2ncn[nH]2)cc1 | 103%
72 | C=CCC1(CC=C)CCCN1C(=O)CC1C(=O)NCCN1Cc1ccccc1OC (stereo not given) | 99%
73 | CCCCn1c(=O)c(C(C)=O)c(O)c2ccccc21 | 96%
74 | CC(=O)c1ccc(NC(=O)C(C)N(C)CC(=O)Nc2ccccc2Cl)cc1 (stereo not given) | 98%
75 | CCOC(=O)N1CCC(=NNC(N)=O)CC1 | 102%

Row | Compound | percent activity (GTP binding)
76 | O=C(Cc1cccs1)Nc1nnc(C2CC2)s1 | 99%
77 | COc1ccc(NC(=O)c2c(SC)nsc2SC)cc1 | 105%
78 | O=C(Cn1cnc([N+](=O)[O-])n1)NCCc1ccccc1 | 97%
79 | O=C(Nc1cccnc1)c1ccc(Cl)c([N+](=O)[O-])c1 | 96%
80 | COCCSc1nnc(NC(=O)c2cc(OC)c(OC)cc2[N+](=O)[O-])s1 | 102%
81 | COc1cc(/C=N/Nc2ccc(C)cc2)cc(Br)c1O | 100%
82 | O=C(Cc1ccc(F)cc1)N1CCN=C1SCc1cccc([N+](=O)[O-])c1 | 96%
83 | O=C(CSc1nnnn1-c1ccc(O)cc1)N1N=C(c2ccc3ccccc3c2)CC1c1ccccc1 (stereo not given) | 98%
84 | CSc1nsc(SC)c1NC(=O)OC1CCCCC1 | 35% (active)
85 | COc1ccc(-c2nc3cnccn3c2NC(C)(C)CC(C)(C)C)cc1O | 101%
86 | O=C(COC(=O)C1CCCCC1)Nc1ccc([N+](=O)[O-])cc1 | 96%
87 | O=C(CSc1ncnc2c1nnn2Cc1ccc(F)cc1)NC1CCCC1 | 96%
88 | CC(=O)NCCc1nc2cc(NC(=O)c3ccccc3)ccc2n1C | 102%
89 | C=CCO/N=C/C1=C(O)C(C(=O)OC)C(C)(C)CC1=O (stereo not given) | 108%
90 | Cc1ccc([N+](=O)[O-])c(OCCCNCC(C)O)c1 (stereo not given) | 103%
91 | O=C(CCl)N(Cc1cccc([N+](=O)[O-])c1)c1cccc(Cl)c1 | 96%
92 | COc1ccc(/C=N/Nc2ncnc3sc4c(c23)CCCC4)cc1O | 73% (active)
93 | Cc1nc([N+](=O)[O-])cn1CC(=O)Nc1ccc2c(c1)OCO2 | 94%
94 | COc1cccc(-n2nc(C(=O)N3CCN(Cc4ccccc4)CC3)c3ccccc3c2=O)c1 | 96%
95 | COc1ccc(NC(=O)CN2C(=O)CSC2=O)cc1 | 98%
96 | CC(=O)c1ccc(NC(=O)CSC(=S)N2CCCC2)cc1 | 97%
97 | O=C(/C=C/c1ccc(Cl)c([N+](=O)[O-])c1)c1cccnc1 | 79% (active)
98 | O=C1Nc2cc(Cl)c(Cl)cc2N(O)N1c1ccccc1Cl | 92%
99 | c1ccc(-n2nnnc2-c2cccnc2)cc1 | 95%
100 | CCCSc1nc2[nH]ncc2c(=O)[nH]1 | 100%
